# Assay results published in PMC7862700, “An all-to-all approach to the identification of sequence-specific readers for epigenetic DNA modifications on cytosine”.
# Experiments:
# Assay in all cases: DAPPL (digital affinity profiling via proximity ligation, sequencing); 10 mM Tris-HCl pH 7.5, 50 mM NaCl, 1 mM DTT, 4% glycerol, room temperature, 30 min; GST-TFs on glutathione beads, 16-mer random dsDNA library, 0.1% formaldehyde crosslink after washing; high values mean tight binding
# [1] = target: T1, FLI1 (Homo sapiens, UniProt Q01543 1-452); conditions: protein: recombinant; tags: N-terminal GST; dsDNA, one strand shown
# T1 sequence: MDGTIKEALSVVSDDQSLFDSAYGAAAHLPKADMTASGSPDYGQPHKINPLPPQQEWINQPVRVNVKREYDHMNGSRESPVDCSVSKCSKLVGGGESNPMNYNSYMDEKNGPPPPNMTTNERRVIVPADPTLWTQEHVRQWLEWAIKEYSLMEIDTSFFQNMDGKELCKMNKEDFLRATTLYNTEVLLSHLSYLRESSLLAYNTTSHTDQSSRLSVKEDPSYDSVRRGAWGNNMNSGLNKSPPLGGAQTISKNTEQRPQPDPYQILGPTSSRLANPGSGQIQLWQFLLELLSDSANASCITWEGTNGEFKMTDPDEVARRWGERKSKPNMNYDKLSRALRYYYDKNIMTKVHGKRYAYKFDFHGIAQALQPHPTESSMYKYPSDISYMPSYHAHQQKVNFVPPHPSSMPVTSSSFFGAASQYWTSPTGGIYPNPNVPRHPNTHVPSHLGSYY
# How it was run: (§1)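 Pools were built from human transcription factors expressed in yeast as GST fusions, captured on glutathione beads and DNA-barcoded, along with a tag-only sample. Incubation with 200 nmole of a 16-mer random double-stranded DNA library lasted 30 min at room temperature in Tris/NaCl/DTT/glycerol buffer, and was followed by washing, 0.1% formaldehyde crosslinking, proximity ligation, PCR amplification and Illumina NextSeq500 sequencing. Binding signal is the quotient of each hexamer's read frequency for a factor and its frequency for the tag-only sample.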
# [2] = target: T2, ELK1 (Homo sapiens, UniProt P19419 1-428); conditions: protein: recombinant; tags: N-terminal GST; dsDNA, one strand shown
# T2 sequence: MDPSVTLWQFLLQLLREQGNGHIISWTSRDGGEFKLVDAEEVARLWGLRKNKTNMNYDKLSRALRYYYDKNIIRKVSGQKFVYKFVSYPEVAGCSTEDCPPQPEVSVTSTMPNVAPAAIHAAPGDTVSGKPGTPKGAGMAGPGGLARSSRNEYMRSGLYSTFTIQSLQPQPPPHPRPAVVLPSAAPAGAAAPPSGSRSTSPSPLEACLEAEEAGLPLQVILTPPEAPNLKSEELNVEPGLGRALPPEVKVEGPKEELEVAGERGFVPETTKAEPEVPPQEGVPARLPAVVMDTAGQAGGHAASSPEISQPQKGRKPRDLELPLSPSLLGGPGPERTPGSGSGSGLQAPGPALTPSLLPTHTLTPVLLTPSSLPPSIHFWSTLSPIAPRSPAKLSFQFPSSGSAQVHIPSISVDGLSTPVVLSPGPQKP
# How it was run: as §1
# [3] = target: T3, GABPA (Homo sapiens, UniProt Q06546 1-454); conditions: protein: recombinant; tags: N-terminal GST; dsDNA, one strand shown
# T3 sequence: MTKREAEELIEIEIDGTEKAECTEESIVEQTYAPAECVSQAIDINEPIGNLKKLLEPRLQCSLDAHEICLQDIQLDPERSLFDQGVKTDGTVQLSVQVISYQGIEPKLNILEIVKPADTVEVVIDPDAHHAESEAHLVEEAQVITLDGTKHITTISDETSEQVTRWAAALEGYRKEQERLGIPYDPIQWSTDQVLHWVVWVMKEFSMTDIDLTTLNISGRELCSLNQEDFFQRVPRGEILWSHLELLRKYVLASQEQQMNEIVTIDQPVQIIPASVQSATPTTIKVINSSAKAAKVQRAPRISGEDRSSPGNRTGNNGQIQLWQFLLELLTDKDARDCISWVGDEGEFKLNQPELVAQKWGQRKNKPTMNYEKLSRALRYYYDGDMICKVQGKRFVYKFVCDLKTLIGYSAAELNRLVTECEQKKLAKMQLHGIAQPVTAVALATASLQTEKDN
# How it was run: as §1
# [4] = target: T4, ERG (Homo sapiens, UniProt P11308 1-479); conditions: protein: recombinant; tags: N-terminal GST; dsDNA, one strand shown
# T4 sequence: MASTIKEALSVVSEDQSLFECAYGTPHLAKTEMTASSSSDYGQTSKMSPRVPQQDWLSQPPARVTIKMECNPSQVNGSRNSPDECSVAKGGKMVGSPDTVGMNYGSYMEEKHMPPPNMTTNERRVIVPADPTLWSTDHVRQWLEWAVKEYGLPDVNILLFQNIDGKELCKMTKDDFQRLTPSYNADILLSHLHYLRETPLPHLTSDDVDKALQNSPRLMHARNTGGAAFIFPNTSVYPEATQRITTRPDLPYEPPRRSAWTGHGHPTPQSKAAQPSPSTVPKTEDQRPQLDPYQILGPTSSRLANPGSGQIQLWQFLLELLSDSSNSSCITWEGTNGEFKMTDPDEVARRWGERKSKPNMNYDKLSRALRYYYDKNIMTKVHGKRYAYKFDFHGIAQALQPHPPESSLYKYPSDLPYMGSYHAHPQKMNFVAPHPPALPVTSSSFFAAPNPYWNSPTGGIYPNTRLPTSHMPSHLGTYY
# How it was run: as §1
# [5] = target: ELF1 (Homo sapiens, UniProt P32519 1-619); conditions: protein: recombinant; tags: N-terminal GST; dsDNA, one strand shown
# Sequence of ELF1 (P32519 whole entry): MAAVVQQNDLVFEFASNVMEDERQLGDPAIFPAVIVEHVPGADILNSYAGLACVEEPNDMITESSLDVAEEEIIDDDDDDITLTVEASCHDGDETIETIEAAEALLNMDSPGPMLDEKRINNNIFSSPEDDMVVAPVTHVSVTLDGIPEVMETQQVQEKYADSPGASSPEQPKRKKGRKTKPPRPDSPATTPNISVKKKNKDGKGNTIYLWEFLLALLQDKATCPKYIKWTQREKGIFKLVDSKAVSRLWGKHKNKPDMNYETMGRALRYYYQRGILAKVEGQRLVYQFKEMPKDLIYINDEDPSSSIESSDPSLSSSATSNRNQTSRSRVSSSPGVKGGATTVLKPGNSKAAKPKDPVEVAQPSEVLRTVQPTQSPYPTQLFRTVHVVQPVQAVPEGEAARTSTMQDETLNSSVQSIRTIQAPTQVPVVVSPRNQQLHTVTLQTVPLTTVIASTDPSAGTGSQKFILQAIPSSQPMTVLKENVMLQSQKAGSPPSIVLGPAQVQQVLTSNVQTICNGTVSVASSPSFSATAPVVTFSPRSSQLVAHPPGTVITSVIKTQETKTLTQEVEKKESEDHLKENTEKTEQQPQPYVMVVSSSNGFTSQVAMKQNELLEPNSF
# How it was run: as §1
# [6] = target: T5, EHF (Homo sapiens, UniProt Q9NZC4 1-300); conditions: protein: recombinant; tags: N-terminal GST; dsDNA, one strand shown
# T5 sequence: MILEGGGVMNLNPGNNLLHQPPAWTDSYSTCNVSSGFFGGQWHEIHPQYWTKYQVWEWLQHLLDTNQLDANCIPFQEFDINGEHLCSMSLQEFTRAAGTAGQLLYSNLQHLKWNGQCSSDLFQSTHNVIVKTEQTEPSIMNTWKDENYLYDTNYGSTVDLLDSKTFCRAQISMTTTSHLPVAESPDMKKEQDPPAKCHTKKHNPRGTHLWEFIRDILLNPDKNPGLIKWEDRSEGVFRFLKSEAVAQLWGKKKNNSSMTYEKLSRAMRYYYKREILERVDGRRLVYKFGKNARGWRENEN
# How it was run: as §1
# [7] = target: SPIB (Homo sapiens, UniProt Q01892 1-262); conditions: protein: recombinant; tags: N-terminal GST; dsDNA, one strand shown
# Sequence of SPIB (Q01892 whole entry): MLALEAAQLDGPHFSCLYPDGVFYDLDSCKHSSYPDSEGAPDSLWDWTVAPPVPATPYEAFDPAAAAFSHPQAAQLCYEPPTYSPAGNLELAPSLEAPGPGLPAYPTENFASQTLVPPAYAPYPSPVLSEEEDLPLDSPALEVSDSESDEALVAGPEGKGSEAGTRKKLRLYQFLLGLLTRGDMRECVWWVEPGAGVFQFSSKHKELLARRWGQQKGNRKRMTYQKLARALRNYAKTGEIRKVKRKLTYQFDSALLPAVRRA
# How it was run: as §1
# [8] = target: T6, ELK3 (Homo sapiens, UniProt P41970 1-407); conditions: protein: recombinant; tags: N-terminal GST; dsDNA, one strand shown
# T6 sequence: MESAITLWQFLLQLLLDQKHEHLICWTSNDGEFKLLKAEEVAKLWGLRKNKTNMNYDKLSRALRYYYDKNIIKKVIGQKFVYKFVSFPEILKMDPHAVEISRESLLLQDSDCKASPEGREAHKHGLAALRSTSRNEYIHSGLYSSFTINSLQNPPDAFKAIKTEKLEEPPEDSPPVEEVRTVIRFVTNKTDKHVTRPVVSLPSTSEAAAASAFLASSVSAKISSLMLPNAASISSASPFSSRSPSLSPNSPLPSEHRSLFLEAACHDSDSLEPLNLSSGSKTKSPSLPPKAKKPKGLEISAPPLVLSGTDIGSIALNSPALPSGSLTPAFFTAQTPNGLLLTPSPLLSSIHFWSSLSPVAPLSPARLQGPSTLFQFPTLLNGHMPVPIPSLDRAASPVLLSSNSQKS
# How it was run: as §1
# [9] = target: T7, FEV (Homo sapiens, UniProt Q99581 1-238); conditions: protein: recombinant; tags: N-terminal GST; dsDNA, one strand shown
# T7 sequence: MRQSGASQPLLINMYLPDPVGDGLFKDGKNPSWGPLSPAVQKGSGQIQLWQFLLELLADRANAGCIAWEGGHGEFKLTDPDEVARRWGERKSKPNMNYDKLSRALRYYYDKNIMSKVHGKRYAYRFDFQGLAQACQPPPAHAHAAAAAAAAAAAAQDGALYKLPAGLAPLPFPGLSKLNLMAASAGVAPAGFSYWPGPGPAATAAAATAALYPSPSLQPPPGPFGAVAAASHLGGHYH
# How it was run: as §1
# [10] = target: ETV5 (Homo sapiens, UniProt P41161 1-510); conditions: protein: recombinant; tags: N-terminal GST; dsDNA, one strand shown
# Sequence of ETV5 (P41161 whole entry): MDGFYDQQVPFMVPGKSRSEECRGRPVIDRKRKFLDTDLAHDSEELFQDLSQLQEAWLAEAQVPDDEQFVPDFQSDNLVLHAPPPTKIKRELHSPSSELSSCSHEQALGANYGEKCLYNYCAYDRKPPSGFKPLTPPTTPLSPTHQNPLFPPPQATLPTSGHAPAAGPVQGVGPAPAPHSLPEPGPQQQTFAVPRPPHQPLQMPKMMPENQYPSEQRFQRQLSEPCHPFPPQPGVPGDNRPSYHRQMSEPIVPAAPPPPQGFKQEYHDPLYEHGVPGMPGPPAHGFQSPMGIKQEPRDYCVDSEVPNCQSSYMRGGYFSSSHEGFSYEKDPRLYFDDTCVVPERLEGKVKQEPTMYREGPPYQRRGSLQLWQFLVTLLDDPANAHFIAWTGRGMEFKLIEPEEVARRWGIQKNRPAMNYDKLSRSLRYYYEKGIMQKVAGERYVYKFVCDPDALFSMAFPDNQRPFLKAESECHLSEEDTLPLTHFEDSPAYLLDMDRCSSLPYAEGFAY
# How it was run: as §1
# [11] = target: HSF1 (Homo sapiens, UniProt Q00613 1-529); conditions: protein: recombinant; tags: N-terminal GST; chain copies: 3; dsDNA, one strand shown
# Sequence of HSF1 (Q00613 whole entry): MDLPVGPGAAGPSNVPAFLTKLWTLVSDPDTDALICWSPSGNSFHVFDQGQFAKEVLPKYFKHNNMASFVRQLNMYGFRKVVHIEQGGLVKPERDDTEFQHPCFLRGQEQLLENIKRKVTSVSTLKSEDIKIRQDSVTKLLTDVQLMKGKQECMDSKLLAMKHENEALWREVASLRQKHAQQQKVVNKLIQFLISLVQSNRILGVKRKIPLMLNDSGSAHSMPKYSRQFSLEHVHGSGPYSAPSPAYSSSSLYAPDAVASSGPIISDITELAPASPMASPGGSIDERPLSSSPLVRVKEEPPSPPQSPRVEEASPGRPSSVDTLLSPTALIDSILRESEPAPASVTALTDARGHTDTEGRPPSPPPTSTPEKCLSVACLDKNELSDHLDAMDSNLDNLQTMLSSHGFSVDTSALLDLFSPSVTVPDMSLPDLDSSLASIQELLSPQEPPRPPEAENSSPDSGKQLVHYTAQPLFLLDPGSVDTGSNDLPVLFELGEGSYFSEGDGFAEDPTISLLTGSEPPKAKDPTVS
# How it was run: as §1
# [12] = target: T8, SPIC (Homo sapiens, UniProt Q8N5J4 1-248); conditions: protein: recombinant; tags: N-terminal GST; dsDNA, one strand shown
# T8 sequence: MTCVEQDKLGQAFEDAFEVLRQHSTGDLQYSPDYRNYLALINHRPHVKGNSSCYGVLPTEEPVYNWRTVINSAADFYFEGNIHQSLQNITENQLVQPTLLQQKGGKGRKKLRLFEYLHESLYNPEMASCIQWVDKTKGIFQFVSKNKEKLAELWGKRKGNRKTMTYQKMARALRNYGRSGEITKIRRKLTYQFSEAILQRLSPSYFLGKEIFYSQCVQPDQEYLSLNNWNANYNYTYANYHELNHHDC
# How it was run: as §1
# [13] = target: ELF4 (Homo sapiens, UniProt Q99607 1-663); conditions: protein: recombinant; tags: N-terminal GST; dsDNA, one strand shown
# Sequence of ELF4 (Q99607 whole entry): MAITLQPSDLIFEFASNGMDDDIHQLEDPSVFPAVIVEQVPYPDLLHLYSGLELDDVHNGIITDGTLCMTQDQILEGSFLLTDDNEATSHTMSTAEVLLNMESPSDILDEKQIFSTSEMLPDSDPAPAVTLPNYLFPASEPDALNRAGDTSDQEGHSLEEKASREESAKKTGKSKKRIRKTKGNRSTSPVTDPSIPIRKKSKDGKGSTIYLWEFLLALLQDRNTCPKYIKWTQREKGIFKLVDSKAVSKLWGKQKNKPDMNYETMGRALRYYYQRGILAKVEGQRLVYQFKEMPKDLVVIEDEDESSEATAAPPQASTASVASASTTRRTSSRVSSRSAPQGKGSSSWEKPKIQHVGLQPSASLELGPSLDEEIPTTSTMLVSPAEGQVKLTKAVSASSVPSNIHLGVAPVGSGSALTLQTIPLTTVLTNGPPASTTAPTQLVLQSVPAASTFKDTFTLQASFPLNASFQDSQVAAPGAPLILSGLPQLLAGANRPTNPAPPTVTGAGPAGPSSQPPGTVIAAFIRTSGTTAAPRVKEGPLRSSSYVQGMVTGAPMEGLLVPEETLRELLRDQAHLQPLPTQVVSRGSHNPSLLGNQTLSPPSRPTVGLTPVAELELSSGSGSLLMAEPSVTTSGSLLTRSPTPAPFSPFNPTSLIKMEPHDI
# How it was run: as §1
# [14] = target: T9, ELK4 (Homo sapiens, UniProt P28324-2 1-405); conditions: protein: recombinant; tags: N-terminal GST; dsDNA, one strand shown
# T9 sequence: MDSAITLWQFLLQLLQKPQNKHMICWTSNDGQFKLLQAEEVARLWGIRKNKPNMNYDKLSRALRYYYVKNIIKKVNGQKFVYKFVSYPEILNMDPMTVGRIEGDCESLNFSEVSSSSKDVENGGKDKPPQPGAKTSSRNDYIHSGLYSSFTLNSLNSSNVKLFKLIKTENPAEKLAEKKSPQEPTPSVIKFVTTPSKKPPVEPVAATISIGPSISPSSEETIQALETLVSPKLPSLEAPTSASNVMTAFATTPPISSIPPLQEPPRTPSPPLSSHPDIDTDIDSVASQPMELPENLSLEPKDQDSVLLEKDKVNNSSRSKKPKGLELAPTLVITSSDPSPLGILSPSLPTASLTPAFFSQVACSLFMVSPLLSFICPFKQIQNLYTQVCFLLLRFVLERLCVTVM
# How it was run: as §1
# [15] = target: T10, ETV2 (Homo sapiens, UniProt O00321 1-342); conditions: protein: recombinant; tags: N-terminal GST; dsDNA, one strand shown
# T10 sequence: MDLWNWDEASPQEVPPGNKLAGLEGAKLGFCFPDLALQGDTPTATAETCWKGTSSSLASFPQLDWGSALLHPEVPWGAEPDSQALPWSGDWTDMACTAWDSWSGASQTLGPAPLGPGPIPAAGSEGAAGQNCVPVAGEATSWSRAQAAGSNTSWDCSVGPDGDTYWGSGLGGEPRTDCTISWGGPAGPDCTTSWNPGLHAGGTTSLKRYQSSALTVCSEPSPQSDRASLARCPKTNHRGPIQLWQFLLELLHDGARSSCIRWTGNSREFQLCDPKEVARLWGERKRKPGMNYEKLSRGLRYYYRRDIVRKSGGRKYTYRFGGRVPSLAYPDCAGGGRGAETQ
# How it was run: as §1
# [16] = target: T11, ELF3 (Homo sapiens, UniProt P78545 1-371); conditions: protein: recombinant; tags: N-terminal GST; dsDNA, one strand shown
# T11 sequence: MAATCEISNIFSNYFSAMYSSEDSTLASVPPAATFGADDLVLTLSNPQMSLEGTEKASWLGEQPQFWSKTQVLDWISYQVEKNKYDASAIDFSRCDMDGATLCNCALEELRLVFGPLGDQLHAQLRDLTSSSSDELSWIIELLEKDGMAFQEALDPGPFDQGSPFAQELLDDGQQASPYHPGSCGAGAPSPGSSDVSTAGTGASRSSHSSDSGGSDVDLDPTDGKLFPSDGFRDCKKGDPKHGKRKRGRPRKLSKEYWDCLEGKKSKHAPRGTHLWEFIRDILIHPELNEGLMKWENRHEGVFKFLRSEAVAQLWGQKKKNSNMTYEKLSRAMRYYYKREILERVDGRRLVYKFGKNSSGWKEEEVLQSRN
# How it was run: as §1
# [17] = target: CRX (Homo sapiens, UniProt O43186 1-299); conditions: protein: recombinant; tags: N-terminal GST; dsDNA, one strand shown
# Sequence of CRX (O43186 whole entry): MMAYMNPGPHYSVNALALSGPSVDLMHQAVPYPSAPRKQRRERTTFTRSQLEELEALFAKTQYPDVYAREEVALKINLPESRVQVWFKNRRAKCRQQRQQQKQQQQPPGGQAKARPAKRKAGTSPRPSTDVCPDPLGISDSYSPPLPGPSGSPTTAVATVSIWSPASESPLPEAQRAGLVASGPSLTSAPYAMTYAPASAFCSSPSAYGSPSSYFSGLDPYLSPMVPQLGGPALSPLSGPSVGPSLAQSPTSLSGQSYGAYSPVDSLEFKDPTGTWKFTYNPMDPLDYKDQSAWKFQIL
# How it was run: as §1
# [18] = target: ETV1 (Homo sapiens, UniProt P50549 1-477); conditions: protein: recombinant; tags: N-terminal GST; dsDNA, one strand shown
# Sequence of ETV1 (P50549 whole entry): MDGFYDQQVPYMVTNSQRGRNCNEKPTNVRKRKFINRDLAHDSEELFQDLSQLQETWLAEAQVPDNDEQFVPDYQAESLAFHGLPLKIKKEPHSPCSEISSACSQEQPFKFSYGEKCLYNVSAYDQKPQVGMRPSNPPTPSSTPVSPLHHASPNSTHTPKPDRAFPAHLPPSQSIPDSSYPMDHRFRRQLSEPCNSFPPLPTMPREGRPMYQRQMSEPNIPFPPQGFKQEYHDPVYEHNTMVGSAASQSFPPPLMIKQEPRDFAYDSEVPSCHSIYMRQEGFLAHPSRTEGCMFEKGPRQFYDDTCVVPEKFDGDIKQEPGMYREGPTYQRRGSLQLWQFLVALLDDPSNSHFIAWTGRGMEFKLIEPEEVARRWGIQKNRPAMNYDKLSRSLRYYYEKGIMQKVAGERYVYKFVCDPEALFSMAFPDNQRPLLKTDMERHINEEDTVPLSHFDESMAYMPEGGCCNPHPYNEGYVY
# How it was run: as §1
sequence,measurement,setting,value
GATATT,binding signal,[1],"1.11 fold enrichment (6-mer frequency, TF over GST control)"
same,binding signal,[2],"1.17 fold enrichment (6-mer frequency, TF over GST control)"
same,binding signal,[3],"1.06 fold enrichment (6-mer frequency, TF over GST control)"
same,binding signal,[4],"1.12 fold enrichment (6-mer frequency, TF over GST control)"
same,binding signal,[5],"1.13 fold enrichment (6-mer frequency, TF over GST control)"
same,binding signal,[6],"1.12 fold enrichment (6-mer frequency, TF over GST control)"
same,binding signal,[7],"1.13 fold enrichment (6-mer frequency, TF over GST control)"
same,binding signal,[8],"1 fold enrichment (6-mer frequency, TF over GST control)"
same,binding signal,[9],"1.04 fold enrichment (6-mer frequency, TF over GST control)"
same,binding signal,[10],"1.14 fold enrichment (6-mer frequency, TF over GST control)"
same,binding signal,[11],"1.18 fold enrichment (6-mer frequency, TF over GST control)"
same,binding signal,[12],"1.12 fold enrichment (6-mer frequency, TF over GST control)"
same,binding signal,[13],"1.12 fold enrichment (6-mer frequency, TF over GST control)"
same,binding signal,[14],"1.15 fold enrichment (6-mer frequency, TF over GST control)"
same,binding signal,[15],"1.24 fold enrichment (6-mer frequency, TF over GST control)"
same,binding signal,[16],"1.07 fold enrichment (6-mer frequency, TF over GST control)"
same,binding signal,[17],"1.31 fold enrichment (6-mer frequency, TF over GST control)"
same,binding signal,[18],"1.1 fold enrichment (6-mer frequency, TF over GST control)"
